The text below walks through data of article PMC11006913.

Where a chain is given by its changes, count along the chain named.

Assay in all cases: PBM; 200 nM protein, PBS
What all share (details): dsDNA, one strand shown

For experiment [1], the target named is SHOX (Homo sapiens, UniProt O15266 103-189).
Experiment [2] has as its target T1, VENTX (Homo sapiens, UniProt O95231 78-163, R121Q).
T1 sequence: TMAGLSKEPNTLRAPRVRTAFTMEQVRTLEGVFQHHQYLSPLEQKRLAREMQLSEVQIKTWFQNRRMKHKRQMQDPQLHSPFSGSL

The target of experiment [3] is T2, VENTX (Homo sapiens, UniProt O95231 78-163).
T2 sequence: T1 sequence with Q44R

Experiment [4] deals with ALX4 (Homo sapiens, UniProt Q9H161 200-286).
Experiment [5] has as its target T3, VENTX (Homo sapiens, UniProt O95231 78-163, Y115F).
T3 sequence: T1 sequence with Y38F, Q44R

Experiment [6] addresses ALX4 (Homo sapiens, UniProt Q9H161 200-286, Q225E).
The target of experiment [7] is SHOX (Homo sapiens, UniProt O15266 103-189, R173C).
The target in experiment [8] is CRX (Homo sapiens, UniProt O43186 26-111).
Experiment [9] deals with CRX (Homo sapiens, UniProt O43186 26-111, E42D).
In another experiment the target is PITX2 (Homo sapiens, UniProt Q99697 72-157).
Experiment [10] concerns the target CRX (Homo sapiens, UniProt O43186 26-111, R41L).
In experiment [11] the target is MSX2 (Homo sapiens, UniProt P35548 130-214, R199I).
Experiment [12] addresses MSX2 (Homo sapiens, UniProt P35548 130-214).
Experiment [13] deals with MSX2 (Homo sapiens, UniProt P35548 130-214, F161Y).
Experiment [14] deals with T4, PAX4 (Homo sapiens, UniProt O43316 9-242, R200K).
T4 sequence: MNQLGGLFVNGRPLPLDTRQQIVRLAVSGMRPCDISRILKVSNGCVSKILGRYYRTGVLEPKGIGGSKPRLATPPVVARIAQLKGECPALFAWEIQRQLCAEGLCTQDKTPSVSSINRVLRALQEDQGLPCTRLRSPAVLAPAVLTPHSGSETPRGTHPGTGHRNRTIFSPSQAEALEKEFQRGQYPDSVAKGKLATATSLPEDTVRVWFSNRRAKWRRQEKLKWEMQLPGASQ

Experiment [15] deals with T5, PAX4 (Homo sapiens, UniProt O43316 9-242).
T5 sequence: T4 sequence with K192R

For experiment [16], the target named is T6, PAX4 (Homo sapiens, UniProt O43316 9-242, R200Q).
T6 sequence: T4 sequence with K192Q

The target in experiment [17] is T7, PAX4 (Homo sapiens, UniProt O43316 9-242, F177V).
T7 sequence: T4 sequence with F169V, K192R

The target of experiment [18] is T8, PAX4 (Homo sapiens, UniProt O43316 9-242, F177Y).
T8 sequence: T4 sequence with F169Y, K192R

Experiment [19] has as its target T9, PAX4 (Homo sapiens, UniProt O43316 9-242, R227W).
T9 sequence: T4 sequence with K192R, R219W

Experiment [20] deals with HOXC9 (Homo sapiens, UniProt P31274 178-260, K195R).
Experiment [21] deals with HOXC9 (Homo sapiens, UniProt P31274 178-260).
The target of experiment [22] is HOXC9 (Homo sapiens, UniProt P31274 178-260, R193K).
Experiment [23] concerns the target HOXC9 (Homo sapiens, UniProt P31274 178-260, R222W).
Experiment [24] concerns the target HOXB6 (Homo sapiens, UniProt P17509 132-218, K202E).
The target in experiment [25] is HOXB6 (Homo sapiens, UniProt P17509 132-218).
Experiment [26] has as its target T10, NKX2-4 (Homo sapiens, UniProt Q9H2Z4 175-261, P217L).
T10 sequence: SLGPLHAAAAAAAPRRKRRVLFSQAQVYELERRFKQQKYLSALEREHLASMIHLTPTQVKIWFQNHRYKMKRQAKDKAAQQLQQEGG

Experiment [27] deals with T11, NKX2-4 (Homo sapiens, UniProt Q9H2Z4 175-261, T231S).
T11 sequence: T10 sequence with L43P, T57S

Experiment [28] concerns the target T12, NKX2-4 (Homo sapiens, UniProt Q9H2Z4 175-261).
T12 sequence: T10 sequence with L43P

For experiment [29], the target named is ALX1 (Homo sapiens, UniProt Q15699 118-204, L144V).
Experiment [30] concerns the target ALX3 (Homo sapiens, UniProt O95076 139-225, N203Q).
Experiment [31] has as its target ALX1 (Homo sapiens, UniProt Q15699 118-204, L144R).
In experiment [32] the target is ALX3 (Homo sapiens, UniProt O95076 139-225).
The target of experiment [33] is T13, NKX2-4 (Homo sapiens, UniProt Q9H2Z4 175-261, R246Q).
T13 sequence: T10 sequence with L43P, R72Q

Experiment [34] deals with ALX3 (Homo sapiens, UniProt O95076 139-225, L168Q).
The target of experiment [35] is ALX3 (Homo sapiens, UniProt O95076 139-225, L168V).
The target in experiment [36] is ALX1 (Homo sapiens, UniProt Q15699 118-204).
The target in experiment [37] is ALX3 (Homo sapiens, UniProt O95076 139-225, N203S).
ALX3 (Homo sapiens, UniProt O95076 139-225, N203S), sequence (O95076 139-225 N203S): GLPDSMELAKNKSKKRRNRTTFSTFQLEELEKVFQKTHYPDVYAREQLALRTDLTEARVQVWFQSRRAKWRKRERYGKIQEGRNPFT

SHOX (Homo sapiens, UniProt O15266 103-189), sequence (O15266 103-189): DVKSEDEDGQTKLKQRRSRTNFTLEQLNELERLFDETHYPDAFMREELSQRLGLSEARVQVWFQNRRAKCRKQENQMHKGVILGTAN
SHOX (Homo sapiens, UniProt O15266 103-189, R173C), sequence (O15266 103-189 R173C): as the sequence (O15266 103-189) above, with R71C counted along it
CRX (Homo sapiens, UniProt O43186 26-111), sequence (O43186 26-111): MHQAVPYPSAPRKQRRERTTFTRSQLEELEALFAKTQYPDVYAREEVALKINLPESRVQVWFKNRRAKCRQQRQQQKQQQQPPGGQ
CRX (Homo sapiens, UniProt O43186 26-111, E42D), sequence (O43186 26-111 E42D): as the sequence (O43186 26-111) above, with E17D counted along it
CRX (Homo sapiens, UniProt O43186 26-111, R41L), sequence (O43186 26-111 R41L): as the sequence (O43186 26-111) above, with R16L counted along it
HOXC9 (Homo sapiens, UniProt P31274 178-260, K195R), sequence (P31274 178-260 K195R): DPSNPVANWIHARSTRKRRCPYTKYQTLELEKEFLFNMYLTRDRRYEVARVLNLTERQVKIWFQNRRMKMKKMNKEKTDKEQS
MSX2 (Homo sapiens, UniProt P35548 130-214), sequence (P35548 130-214): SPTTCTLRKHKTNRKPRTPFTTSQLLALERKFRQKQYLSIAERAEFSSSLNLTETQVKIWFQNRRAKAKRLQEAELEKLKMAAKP
HOXB6 (Homo sapiens, UniProt P17509 132-218, K202E), sequence (P17509 132-218 K202E): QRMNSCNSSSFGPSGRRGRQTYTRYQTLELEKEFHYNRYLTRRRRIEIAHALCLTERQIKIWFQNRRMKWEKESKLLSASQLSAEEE
ALX1 (Homo sapiens, UniProt Q15699 118-204, L144V), sequence (Q15699 118-204 L144V): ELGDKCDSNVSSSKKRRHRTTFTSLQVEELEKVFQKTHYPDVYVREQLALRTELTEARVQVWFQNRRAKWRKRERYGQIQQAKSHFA
HOXB6 (Homo sapiens, UniProt P17509 132-218), sequence (P17509 132-218): as the sequence (P17509 132-218 K202E) above, with E71K counted along it
ALX1 (Homo sapiens, UniProt Q15699 118-204, L144R), sequence (Q15699 118-204 L144R): as the sequence (Q15699 118-204 L144V) above, with V27R counted along it
ALX3 (Homo sapiens, UniProt O95076 139-225), sequence (O95076 139-225): as the sequence (O95076 139-225 N203S) above, with S65N counted along it
HOXC9 (Homo sapiens, UniProt P31274 178-260, R222W), sequence (P31274 178-260 R222W): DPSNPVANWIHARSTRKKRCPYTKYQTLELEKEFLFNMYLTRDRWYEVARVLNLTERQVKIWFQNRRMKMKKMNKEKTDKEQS
ALX4 (Homo sapiens, UniProt Q9H161 200-286, Q225E), sequence (Q9H161 200-286 Q225E): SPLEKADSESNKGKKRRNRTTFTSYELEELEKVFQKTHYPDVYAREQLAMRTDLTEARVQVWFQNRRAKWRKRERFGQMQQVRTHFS
ALX4 (Homo sapiens, UniProt Q9H161 200-286), sequence (Q9H161 200-286): as the sequence (Q9H161 200-286 Q225E) above, with E26Q counted along it
HOXC9 (Homo sapiens, UniProt P31274 178-260), sequence (P31274 178-260): as the sequence (P31274 178-260 R222W) above, with W45R counted along it
HOXC9 (Homo sapiens, UniProt P31274 178-260, R193K), sequence (P31274 178-260 R193K): as the sequence (P31274 178-260 R222W) above, with R16K, W45R counted along it
MSX2 (Homo sapiens, UniProt P35548 130-214, R199I), sequence (P35548 130-214 R199I): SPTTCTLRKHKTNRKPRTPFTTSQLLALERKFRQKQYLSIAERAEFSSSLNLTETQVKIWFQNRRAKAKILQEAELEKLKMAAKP
ALX3 (Homo sapiens, UniProt O95076 139-225, L168V), sequence (O95076 139-225 L168V): as the sequence (O95076 139-225 N203S) above, with L30V, S65N counted along it
MSX2 (Homo sapiens, UniProt P35548 130-214, F161Y), sequence (P35548 130-214 F161Y): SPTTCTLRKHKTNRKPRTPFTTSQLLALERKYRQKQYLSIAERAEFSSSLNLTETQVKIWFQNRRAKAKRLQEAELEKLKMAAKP
ALX1 (Homo sapiens, UniProt Q15699 118-204), sequence (Q15699 118-204): as the sequence (Q15699 118-204 L144V) above, with V27L counted along it
ALX3 (Homo sapiens, UniProt O95076 139-225, N203Q), sequence (O95076 139-225 N203Q): as the sequence (O95076 139-225 N203S) above, with S65Q counted along it
ALX3 (Homo sapiens, UniProt O95076 139-225, L168Q), sequence (O95076 139-225 L168Q): as the sequence (O95076 139-225 N203S) above, with L30Q, S65N counted along it

For GCGCCCCC, the binding signal in the experiment with SHOX [1] was 7.04 upbm affinity estimate (log intensity, higher = more binding, comparable within an allelic series); in the experiment with VENTX [2] it was 8.12 upbm affinity estimate (log intensity, higher = more binding, comparable within an allelic series); with VENTX [3] it was 8.12 upbm affinity estimate (log intensity, higher = more binding, comparable within an allelic series); in the experiment with ALX4 [4], 8.12 upbm affinity estimate (log intensity, higher = more binding, comparable within an allelic series); in the experiment with VENTX [5], 8.06 upbm affinity estimate (log intensity, higher = more binding, comparable within an allelic series); in the experiment with ALX4 [6], 8.14 upbm affinity estimate (log intensity, higher = more binding, comparable within an allelic series). Besides, the binding signal with SHOX [7] is 7.07 upbm affinity estimate (log intensity, higher = more binding, comparable within an allelic series).
Turning to GATTAATC, the binding signal in the experiment with SHOX [1] is 10.2 upbm affinity estimate (log intensity, higher = more binding, comparable within an allelic series); with CRX [8], 13.2 upbm affinity estimate (log intensity, higher = more binding, comparable within an allelic series); with CRX [9], 13 upbm affinity estimate (log intensity, higher = more binding, comparable within an allelic series); with PITX2, 12.9 upbm affinity estimate (log intensity, higher = more binding, comparable within an allelic series); with CRX [10], 12.9 upbm affinity estimate (log intensity, higher = more binding, comparable within an allelic series).
With CCTGCCTC, the binding signal with SHOX [1] was 7.13 upbm affinity estimate (log intensity, higher = more binding, comparable within an allelic series); in the experiment with CRX [8], 8.19 upbm affinity estimate (log intensity, higher = more binding, comparable within an allelic series); with CRX [9], 8.2 upbm affinity estimate (log intensity, higher = more binding, comparable within an allelic series); in the experiment with MSX2 [11], 9.6 upbm affinity estimate (log intensity, higher = more binding, comparable within an allelic series); with SHOX [7], 7.13 upbm affinity estimate (log intensity, higher = more binding, comparable within an allelic series); with MSX2 [12], 9.51 upbm affinity estimate (log intensity, higher = more binding, comparable within an allelic series). The binding signal in the experiment with MSX2 [13] is 9.51 upbm affinity estimate (log intensity, higher = more binding, comparable within an allelic series); with CRX [10], 8.18 upbm affinity estimate (log intensity, higher = more binding, comparable within an allelic series).
On to ATTCATGA, for which the binding signal with SHOX [1] is 8.41 upbm affinity estimate (log intensity, higher = more binding, comparable within an allelic series).
GGGCAGAC: the binding signal is 7.12 upbm affinity estimate (log intensity, higher = more binding, comparable within an allelic series) with SHOX [1]; 7.99 upbm affinity estimate (log intensity, higher = more binding, comparable within an allelic series) with VENTX [2]; 8.2 upbm affinity estimate (log intensity, higher = more binding, comparable within an allelic series) with VENTX [3]; 9.48 upbm affinity estimate (log intensity, higher = more binding, comparable within an allelic series) with PAX4 [14]; 8.13 upbm affinity estimate (log intensity, higher = more binding, comparable within an allelic series) with VENTX [5]; 9.45 upbm affinity estimate (log intensity, higher = more binding, comparable within an allelic series) with PAX4 [15]. Moreover, the binding signal with PAX4 [16] was 9.48 upbm affinity estimate (log intensity, higher = more binding, comparable within an allelic series); with SHOX [7] it was 7.25 upbm affinity estimate (log intensity, higher = more binding, comparable within an allelic series); in the experiment with PAX4 [17], 9.22 upbm affinity estimate (log intensity, higher = more binding, comparable within an allelic series); with PAX4 [18], 9.21 upbm affinity estimate (log intensity, higher = more binding, comparable within an allelic series); with PAX4 [19] it was 9.33 upbm affinity estimate (log intensity, higher = more binding, comparable within an allelic series).
With ATATAGAG, the binding signal in the experiment with SHOX [1] was 8.28 upbm affinity estimate (log intensity, higher = more binding, comparable within an allelic series).
Consider AAATATAA, for which the binding signal with SHOX [1] was 9.24 upbm affinity estimate (log intensity, higher = more binding, comparable within an allelic series).
In the case of CTATCATC, the binding signal with SHOX [1] is 8.16 upbm affinity estimate (log intensity, higher = more binding, comparable within an allelic series).
Still for that read-out and setting: the same measure for ACGTAATC: 8.86 upbm affinity estimate (log intensity, higher = more binding, comparable within an allelic series); for ATTATCCA: 9.69 upbm affinity estimate (log intensity, higher = more binding, comparable within an allelic series).
Turning to CCCCCGGG, the binding signal with SHOX [1] was 6.93 upbm affinity estimate (log intensity, higher = more binding, comparable within an allelic series); with HOXC9 [20], 9.28 upbm affinity estimate (log intensity, higher = more binding, comparable within an allelic series); in the experiment with HOXC9 [21], 9.39 upbm affinity estimate (log intensity, higher = more binding, comparable within an allelic series); with SHOX [7], 6.97 upbm affinity estimate (log intensity, higher = more binding, comparable within an allelic series); with HOXC9 [22], 9.25 upbm affinity estimate (log intensity, higher = more binding, comparable within an allelic series); with HOXC9 [23], 9.53 upbm affinity estimate (log intensity, higher = more binding, comparable within an allelic series).
With AATTTCGA, the binding signal with SHOX [1] is 8.68 upbm affinity estimate (log intensity, higher = more binding, comparable within an allelic series).
GCTCCGAC: the binding signal was 7.2 upbm affinity estimate (log intensity, higher = more binding, comparable within an allelic series) with SHOX [1]; 8.1 upbm affinity estimate (log intensity, higher = more binding, comparable within an allelic series) with VENTX [2]; 8.29 upbm affinity estimate (log intensity, higher = more binding, comparable within an allelic series) in the experiment with VENTX [3]; 8.19 upbm affinity estimate (log intensity, higher = more binding, comparable within an allelic series) with VENTX [5]; 9.12 upbm affinity estimate (log intensity, higher = more binding, comparable within an allelic series) in the experiment with HOXB6 [24]; 7.25 upbm affinity estimate (log intensity, higher = more binding, comparable within an allelic series) in the experiment with SHOX [7]. Further, in the experiment with HOXB6 [25], the binding signal was 9.05 upbm affinity estimate (log intensity, higher = more binding, comparable within an allelic series).
Take GCCGTAGC: the binding signal with SHOX [1] was 6.96 upbm affinity estimate (log intensity, higher = more binding, comparable within an allelic series); in the experiment with NKX2-4 [26], 9.17 upbm affinity estimate (log intensity, higher = more binding, comparable within an allelic series); with VENTX [2], 7.91 upbm affinity estimate (log intensity, higher = more binding, comparable within an allelic series); with VENTX [3], 7.82 upbm affinity estimate (log intensity, higher = more binding, comparable within an allelic series); with NKX2-4 [27], 9.15 upbm affinity estimate (log intensity, higher = more binding, comparable within an allelic series); in the experiment with VENTX [5] it was 7.86 upbm affinity estimate (log intensity, higher = more binding, comparable within an allelic series). Further, the binding signal is 9.34 upbm affinity estimate (log intensity, higher = more binding, comparable within an allelic series) in the experiment with NKX2-4 [28]; 6.19 upbm affinity estimate (log intensity, higher = more binding, comparable within an allelic series) in the experiment with ALX1 [29]; 7.67 upbm affinity estimate (log intensity, higher = more binding, comparable within an allelic series) in the experiment with ALX3 [30]; 7.22 upbm affinity estimate (log intensity, higher = more binding, comparable within an allelic series) in the experiment with SHOX [7]; 6.26 upbm affinity estimate (log intensity, higher = more binding, comparable within an allelic series) in the experiment with ALX1 [31]; 7.55 upbm affinity estimate (log intensity, higher = more binding, comparable within an allelic series) with ALX3 [32]. The binding signal is 9.33 upbm affinity estimate (log intensity, higher = more binding, comparable within an allelic series) with NKX2-4 [33]; 7.74 upbm affinity estimate (log intensity, higher = more binding, comparable within an allelic series) with ALX3 [34]; 7.76 upbm affinity estimate (log intensity, higher = more binding, comparable within an allelic series) with ALX3 [35]; 6.18 upbm affinity estimate (log intensity, higher = more binding, comparable within an allelic series) with ALX1 [36]; 7.68 upbm affinity estimate (log intensity, higher = more binding, comparable within an allelic series) in the experiment with ALX3 [37].
